High-throughput results: PubChem, The Scripps Research Institute Molecular Screening Center
DAX1 inh-1 – DAX1 (NR0B1) inhibition, primary screen. HEK293T StAR-luciferase reporter, SF-1/DAX-1 repression relief. inhibition, % at 6.8 µM. 1.1% of 370,000 active. AID 652010;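 active = inhibition above the mean over all tested compounds plus 3 SD, cut at about 3.6% in these data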;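 note: 0% = DAX-1 cells with DMSO and 100% = cells lacking DAX-1 with DMSO; higher inhibition means more luminescence from relief of DAX-1 repression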
DAX1 inh-2 – inhibits human nuclear receptor DAX1; HEK293 Gal4-DAX1 luciferase reporter, luminescence; inhibition, % at 6.75 µM; 0.99% of 340,000 active;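 active = inhibition above the mean over all tested compounds plus 3 SD, cut at about 4.2% in these data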;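 note: 0% = DAX1-transfected cells with DMSO and 100% = empty-vector control cells with DMSO; inhibition shows as a rise in luminescence from relieved DAX1 repression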
AHR activator – activators of human aryl hydrocarbon receptor. activation, % at 5 µM. P35869. AID 2796. 2.5% of 320,000 active. AHR-responsive luciferase reporter cells, luminescence; in the data active = activation above about 47%;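 note: 0% = vehicle wells and 100% = reference agonist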
ssDAF12 agonist – activates DAF-12 receptor from parasite S. stercoralis; HEK293 ssDAF-12/GRIP1 lit1-tk-luc reporter, luminescence; % of 3 µM dafachronic acid response; activation, % at 6.8 µM; 1% of 370,000 active;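 active = activation above the mean over all tested compounds plus 3 SD, cut at about 0.9% in these data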;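 note: 0% = DMSO-only wells and 100% = 3 µM delta7-dafachronic acid wells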
hcDAF-12 act – activators of H. contortus DAF-12 nuclear receptor; HEK293 hcDAF-12 lit1-tk-luc reporter, luminescence; 0% DMSO, 100% Δ7-dafachronic acid; activation, % at 6.8 µM; 1.4% of 370,000 active; AID 652067;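 active = activation above the mean of all tested compounds plus 3 SD, cut at about 5.5% in these data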;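 note: 100% = response to 3 µM Δ7-dafachronic acid high control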
hgDAF-12 ag – activates the H. glycines DAF-12 receptor ligand-binding domain. AID 687014. activation, % at 6.8 µM. 1.8% of 370,000 active. HEK293 GAL4-hgDAF12 UAS-luciferase reporter, agonist luminescence; normalized to butyrate control;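 active = activation above a cutoff set at the mean of all screened compounds plus 3 SD, cut at about 10% in these data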;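 note: 0% = DMSO wells and 100% = sodium butyrate wells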
AHR act confirm – confirmation of human aryl hydrocarbon receptor activators | shares compounds with AHR activator | human cells, AHR-responsive luciferase reporter, luminescence | activation, % at 9 µM | 87% of 2,300 active | AID 2845; in the data active = activation above about 49%;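 note: HepG2 hepatoma cells carrying a DRE-driven firefly luciferase reporter; 0% = vehicle wells and 100% = reference agonist wells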
PXR counter – counter-screen for AHR activators: human PXR activators | 88% of 2,300 active | cell-based PXR reporter, luciferase luminescence | activation, % at 11.6 µM | shares compounds with AHR activator; in the data active = activation above about 11%;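 note: human hepatoma DPX-2 cells expressing full-length human PXR; 0% = DMSO and 100% = reference agonist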
Starred values were filed as active, the others as inactive. Most compounds without a hit are left out; they make up all but 5.7% or so of the library.

For CCOc1ccc(NC(c2ccccc2)P(=O)(OC)OC)cc1 (stereo unspecified) the results were DAX1 inh-1 0, DAX1 inh-2 0, AHR activator 1, ssDAF12 agonist -1, hcDAF-12 act -2 and hgDAF-12 ag -2.
For O=C(Nc1ccc(F)cc1)c1oc2ccccc2c1NC(=O)C1CC1 the results were DAX1 inh-1 -4, DAX1 inh-2 0, AHR activator 127*, ssDAF12 agonist -2, hcDAF-12 act -1, hgDAF-12 ag 0, AHR act confirm 0 and PXR counter 33*.
For COc1cccc(OCc2cc(C(=O)N3CCN(C(C)=O)CC3)no2)c1 the results were DAX1 inh-1 1, DAX1 inh-2 0, AHR activator 8, ssDAF12 agonist 0, hcDAF-12 act 3 and hgDAF-12 ag 6.
`CC12CCC(=O)N1C(C(=O)Nc1nc3ccc(Cl)cc3s1)CS2` (stereo unspecified) gave DAX1 inh-1 0, DAX1 inh-2 2, AHR activator 127*, ssDAF12 agonist 0, hcDAF-12 act 1, hgDAF-12 ag -1, AHR act confirm 110* and PXR counter 65*.
Screening CCOC(=O)N(C)[C@H]1C[C@H]2c3[nH]c4c(-c5ccc6c(c5)OCO6)cccc4c3CCN2C(=O)[C@H]1[C@H](C)O returned DAX1 inh-1 -1, ssDAF12 agonist -1, hcDAF-12 act -2 and hgDAF-12 ag -2.
For O=C(N/N=C/c1ccc(-n2ccnc2)cc1)c1cccs1 the results were DAX1 inh-1 3, DAX1 inh-2 0, AHR activator 97*, ssDAF12 agonist -1, hcDAF-12 act 0, hgDAF-12 ag 1, AHR act confirm 65* and PXR counter 23*.
Screening Cc1nc(NC(=O)CC(C)C)sc1-c1csc(Nc2ccc(Cl)cc2)n1 returned DAX1 inh-1 -1, DAX1 inh-2 1, AHR activator 92*, ssDAF12 agonist 1, hcDAF-12 act 2, hgDAF-12 ag 2, AHR act confirm 96* and PXR counter 20*.
Screening Cc1ccc(NC(=O)c2oc3ccccc3c2NC(=O)C2CC2)cc1 returned DAX1 inh-1 -1, DAX1 inh-2 1, AHR activator 122*, ssDAF12 agonist -1, hcDAF-12 act 1, hgDAF-12 ag 0, AHR act confirm 65* and PXR counter 32*.
For O=C(c1cc2cc(F)ccc2[nH]1)N1CCc2ccccc2C1 the results were DAX1 inh-1 0, DAX1 inh-2 1, AHR activator 82*, ssDAF12 agonist 0, hcDAF-12 act 2, hgDAF-12 ag 3, AHR act confirm 110* and PXR counter 46*.
CC(C)Oc1ccc(C(=O)O)cc1 was read as DAX1 inh-1 1, DAX1 inh-2 1, AHR activator 0, ssDAF12 agonist -1, hcDAF-12 act 1 and hgDAF-12 ag 1.
COc1ccc(C2=NOC(C(=O)Nc3cccnc3)C2)cc1OC (stereo unspecified) was read as DAX1 inh-1 0, DAX1 inh-2 1, AHR activator 3, ssDAF12 agonist -1, hcDAF-12 act -1 and hgDAF-12 ag -2.
For N#CCCCc1cn(-c2ccc(-c3noc4c3C(=O)N(CC(=O)N3CCOCC3)CC4)cc2)nn1 the results were DAX1 inh-1 1, ssDAF12 agonist -1, hcDAF-12 act 0 and hgDAF-12 ag 0.
COc1ccc(C(=O)N2CCCCC2c2cc(C(=O)NCc3ccc(F)cc3)no2)cc1 (stereo unspecified) was read as DAX1 inh-1 0, ssDAF12 agonist -2, hcDAF-12 act -1 and hgDAF-12 ag 1.
`CCCOc1ccccc1C(=O)N(Cc1ccc(C)o1)C1CCS(=O)(=O)C1` (stereo unspecified) gave DAX1 inh-1 0, DAX1 inh-2 0, AHR activator 1, ssDAF12 agonist -1, hcDAF-12 act -1 and hgDAF-12 ag 1.
